# Rows were chosen to be rich in hits. Some 1.2% of all compounds tested hit in one or more screens of this group.
# hERG WT inh = blocks the wildtype human KCNH2 potassium channel; Q12809; U2OS, BacMam KCNH2, thallium flux FluxOr; hits give low values; activity change, % at 1.84 µM; actives 0.37% (n = 340,000); AID 720551;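 active means maximum activity change below -70%; inconclusive means maximum activity change between -70% and -50%; inactive means maximum activity change above -50%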
#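 U2OS cells transduced with wild-type KCNH2 virus are loaded with FluxOr dye for 45 min, and thallium flux is measured in kinetic reads before and after stimulation buffer. Rate constants are normalized to DMSO controls.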
# KCNH2 3.1 inh = KCNH2 3.1 (human) potassium channel inhibition; activity change, % (tested at about 1.8 µM); U2OS KCNH2 3.1, thallium flux FluxOr; hits give low values; actives 0.95% (n = 340,000);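 active means maximum activity change below -70%; inconclusive means maximum activity change from -70% to -50%; inactive means maximum activity change above -50%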;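 further: thallium influx rate constant from kinetic fluorescence after stimulation buffer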
#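 Normalized rate constant (relative to positive and negative DMSO controls) derived from a 2 min kinetic fluorescence read after stimulation; U2OS cells expressing the 3.1 isoform via virus at 1.77 x 10^8 /mL.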
# Luc counter = counter-screen: inhibitors of Kinase-Glo firefly luciferase; Q27757; Kinase-Glo luciferase, ATP luminescence, 8 min; Potency, µM (top dose mostly 38.3 µM), most hits filed as inhibitors; actives 0.28% (n = 200,000); active means well fitted inhibition curve with a large enough effect; inconclusive means small, poorly fitted or top-dose-only effect; further: nearly all actives have a fitted effect of over 60% in size
#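 Luminescence was the read-out, taken after 8-minute incubation at ambient temperature. Luciferase turned over luciferin with 10 uM ATP in imidazole pH 7.2 buffer containing KCl, MgCl2, Tween 20 and BSA.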
# Numbers stand for hits; i = inactive; ? = inconclusive; nt = not tested or not shown.
SMILES,hERG WT inh,KCNH2 3.1 inh,Luc counter
COc1cc(CN2CCC(n3nccc3NC(=O)C3CCOC3)CC2)ccc1F (configuration not stated),i,i,nt
Cc1ccc(C)c(S(=O)(=O)N2CCCN(C)CC2)c1,i,-90,nt
COc1ccc(OCc2cccc(C(=O)O)c2)cc1,i,i,?
C=C(C(C)=O)C(O)c1cccc(OC)c1 (configuration not stated),nt,nt,i
O=C(COc1ncnc2ccc(Br)cc12)Nc1ccc(N2CCOCC2)cc1,i,i,i
CCCCCCCCNc1nc(Cl)nc(NCc2ccco2)n1,i,i,i
O=C(c1cc(Sc2cccc(Cl)c2)nc2ccccc12)N1CCN(c2ccccn2)CC1,i,i,i
Cc1ccc(S(=O)(=O)NCc2cccnc2)c(C)c1,i,-71,nt
O=C1CCc2cc(S(=O)(=O)NC(C(=O)N3CCN(c4ccccn4)CC3)c3ccccc3)ccc2N1 (configuration not stated),-117,i,i
COC(=O)c1ccc(NC(=O)C(=O)c2cccn2C)cc1,i,i,13µM
CCC(CC)C(=O)Nc1nnc(SCC(=O)NC2CCCCC2)s1,i,i,nt
Cc1ccccc1N1CCN(CCCN2C(=O)CC(=C(c3ccccc3)c3ccccc3)C2=O)CC1,i,i,i
Cc1c(C(=O)O)oc2ccc3c(c12)C(O)CC(C)(C)O3 (configuration not stated),i,i,nt
CCC1S/C(=N/N=C/c2ccco2)N(c2ccc(F)cc2)C1=O (configuration not stated),i,nt,i
CCOC(=O)c1oc2c(c1C)C(=O)CCC2,i,i,i
OCC1OC([S-])[C@H](O)C(O)C1O.[Au+] (some centres not stated),nt,nt,i
COc1ccc2cc(Br)ccc2c1CC(=O)NC1CC(C)(C)NC(C)(C)C1,-123.4,i,i
COc1cccc2cc(C(C)OC(=O)Nc3ccc(C)cc3)oc12 (configuration not stated),i,i,i
OCCN1CCN(c2nc(-c3ccccc3)c3cc(Cl)ccc3n2)CC1,i,-99,i
CC(C)CCC(CCN1CCCC1)c1ccc2c(c1)OCO2 (configuration not stated),?,-104.7,nt
CC1(C)C2CCC1(CS(=O)(=O)N1CCN(c3ccc(F)cc3)CC1)C(=O)C2 (configuration not stated),i,i,nt
O=C(NC(=S)N1CCN(c2ccc([N+](=O)[O-])cc2Cl)CC1)c1ccco1,i,-73,i
COc1ccc(CN2CCNC(=O)C2CC(=O)NC2CC(C)(C)CC(C)(C)C2)cc1OC (configuration not stated),i,i,nt
CCOc1ccccc1NC(=O)CN1CCCCCC1,i,i,nt
COc1ccc2nc3c(nc2c1)C(=O)c1ccccc1-3,nt,nt,i
SMILES,hERG WT inh,KCNH2 3.1 inh,Luc counter
CCOc1cccc2sc(N(CCN(C)C)C(=O)c3cc4ccccc4cc3OC)nc12,i,-79,nt
COc1cc(C(=O)NNC(=O)c2ccccc2OCc2c(C)noc2C)cc(OC)c1OC,i,-87,nt
Cc1ccc(NC(=O)CCn2cccc2)cc1,i,i,i
CCOc1ccc(S(=O)(=O)N2CCCC(C(=O)NCc3ccncc3)C2)cc1C (configuration not stated),i,i,nt
Cc1cc(-c2ccc(C)c(S(=O)(=O)N3CCN(c4ccc([N+](=O)[O-])cc4)CC3)c2)on1,i,-95.6,nt
CCOc1cccc2sc(N(CCCN(C)C)C(=O)c3ccc(S(=O)(=O)N(C)Cc4ccccc4)cc3)nc12,-74,nt,nt
CN1CCN(NC(=O)CC(C)(C)C)CC1,i,i,i
COc1ccc(/C=C2\SC(=S)N(CCC(=O)NCCCn3ccnc3)C2=O)cc1,i,i,nt
COc1ccc(CCNC(=O)CSc2nc(O)cc(=O)[nH]2)cc1OC,i,-79.9,nt
COC(=O)[C@@]12CCCN1[C@H](c1ccc(-c3ccc(Cl)c(Cl)c3)c(OC)c1)[C@H]1C(=O)N(C)C(=O)[C@H]12,i,i,nt
COc1ccccc1C(=O)Nc1ccnn1C1CCN(Cc2ccccc2OCCO)CC1,i,-82,nt
N=c1sccn1CC(=O)N1N=C(c2ccc(Cl)cc2)CC1c1ccco1 (configuration not stated),i,-86,i
Cc1ccc(OCC(O)CN2CCC(Cc3ccccc3)CC2)c(C)c1 (configuration not stated),i,?,nt
